Measured values reported in publication PMC4336329 (PLoS ONE, 2015).
The whole screen tested about 310,000 compounds, of which about 14,000 (4.5%) showed an effect of 50% or more. Effects have a minus sign here. Shown is part of a subset that was picked to be rich in strong results.

Target: human ether-à-go-go-related gene (hERG) potassium channel (human, UniProt Q12809)
Assay: primary screen, population patch clamp on CHO cells stably expressing hERG; higher = less effect of the substance
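Further: peak tail current of the secondary pulse compared with the same well before compound.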

Chain of human ether-à-go-go-related gene (hERG) potassium channel (Q12809 whole entry, looked up): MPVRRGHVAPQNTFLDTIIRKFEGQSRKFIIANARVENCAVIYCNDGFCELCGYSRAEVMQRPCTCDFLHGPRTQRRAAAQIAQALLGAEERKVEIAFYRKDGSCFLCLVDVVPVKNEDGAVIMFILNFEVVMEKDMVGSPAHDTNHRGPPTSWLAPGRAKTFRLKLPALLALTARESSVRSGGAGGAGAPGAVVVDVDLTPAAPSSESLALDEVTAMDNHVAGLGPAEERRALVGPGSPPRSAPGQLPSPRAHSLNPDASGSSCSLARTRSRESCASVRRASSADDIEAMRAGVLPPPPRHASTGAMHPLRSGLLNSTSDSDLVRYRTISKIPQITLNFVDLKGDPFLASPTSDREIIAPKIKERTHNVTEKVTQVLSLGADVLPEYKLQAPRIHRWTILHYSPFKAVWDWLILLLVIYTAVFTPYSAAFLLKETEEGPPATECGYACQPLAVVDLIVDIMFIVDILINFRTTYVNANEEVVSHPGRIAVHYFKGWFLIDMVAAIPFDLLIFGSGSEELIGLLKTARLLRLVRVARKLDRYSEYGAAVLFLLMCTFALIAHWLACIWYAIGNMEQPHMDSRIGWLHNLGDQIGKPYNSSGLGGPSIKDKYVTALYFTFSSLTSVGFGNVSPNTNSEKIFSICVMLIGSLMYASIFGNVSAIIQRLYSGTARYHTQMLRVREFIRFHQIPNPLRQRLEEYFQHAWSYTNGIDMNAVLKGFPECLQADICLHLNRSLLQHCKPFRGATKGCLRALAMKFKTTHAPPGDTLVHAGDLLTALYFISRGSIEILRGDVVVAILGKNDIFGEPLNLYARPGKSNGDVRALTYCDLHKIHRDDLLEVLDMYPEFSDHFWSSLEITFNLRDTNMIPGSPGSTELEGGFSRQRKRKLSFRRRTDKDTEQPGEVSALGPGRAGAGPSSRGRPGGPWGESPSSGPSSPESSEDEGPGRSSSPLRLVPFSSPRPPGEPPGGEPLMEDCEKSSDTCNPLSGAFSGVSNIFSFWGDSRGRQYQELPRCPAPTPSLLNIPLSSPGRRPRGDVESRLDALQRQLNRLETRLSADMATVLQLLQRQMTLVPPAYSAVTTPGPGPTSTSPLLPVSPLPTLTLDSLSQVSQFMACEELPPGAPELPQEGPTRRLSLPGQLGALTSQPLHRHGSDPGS

| Structure (SMILES) | hERG current change (%, negative = inhibition) at 10uM [%] |
| --- | --- |
| Cc1ccc(S(=O)(=O)N2CCCC(C(=O)N(Cc3cccs3)C3CC3)C2)cc1 (stereo not drawn) | -67.7 |
| CCCCN(CCCC)C(=O)c1cc(Cl)ccc1[N+](=O)[O-] | -1.4 |
| COc1ccc(-c2nc(CN3CCN(C(=O)c4ccco4)CC3)c(C)o2)c(OC)c1C | -18 |
| CCCCc1ccc(NC(=O)CSc2nc(=O)n(CCN(CC)CC)c3c2CCC3)cc1 | -65.8 |
| Cc1cc(C)c(NC(=S)N(CCN2CCCCC2)Cc2ccco2)c(C)c1 | -37.9 |
| CN(C)c1nc(NCc2ccccc2)nc(N/N=C/c2cccc(Br)c2)n1 | 29.7 |
| Cc1cc(C)c(S(=O)(=O)NCC(c2cccnc2)N2CCN(Cc3ccccc3)CC2)c(C)c1 (stereo not drawn) | -69.5 |
| COc1ccc(CCn2c(=N)c(C(=O)NCc3ccco3)cc3c(=O)n4cccc(C)c4nc32)cc1 | -75.6 |
| Cc1ccc(Cn2c(SCCN3CCCCC3)nc3c2c(=O)[nH]c(=O)n3C)cc1 | -74.1 |
| COC(=O)C1C(O)=C(C=Nc2cccc3ccccc23)C(=O)CC1(C)C (stereo not drawn) | -2.34 |
| CC(C)(C)N1C(=O)Cc2c1nc(N)c1c(N)nc(N3CCCCC3CO)c(C#N)c21 (stereo not drawn) | -24.3 |
| COc1ccccc1NC(=O)CN1C(=O)NC2(CCCCCCC2)C1=O | 1.08 |
| COc1cc(C(C)=O)ccc1OCC(O)CN1CCN(c2ccccn2)CC1 (stereo not drawn) | -9.62 |
| CC(NS(=O)(=O)c1ccc(Cl)cc1)C(=O)NCCC1=CCCCC1 (stereo not drawn) | -5.41 |
| COc1ccc(OCC(O)CN2CCN(CC(O)COc3ccc(OC)cc3)CC2)cc1 (stereo not drawn) | -47.5 |
| CCOC(=O)Nc1cc(C)ccc1OC | 11.2 |
| Cc1cccc(-n2ncc3c2CCCC3NC(=O)CCN2Cc3ccccc3C2=O)c1C (stereo not drawn) | 2.55 |
| NS(=O)(=O)c1ccc(CCNC(=O)c2ccc(-c3ccccc3)cc2)cc1 | 9.92 |
| CC(C(=O)N1CCOCC1)c1ccc([N+](=O)[O-])cc1 (stereo not drawn) | 9.94 |
| CN(CC(=O)Nc1ccc(Cl)c(C(F)(F)F)c1)C(=O)C1CC(=O)N(Cc2ccco2)C1 (stereo not drawn) | -20.1 |
| CSc1ccccc1C(=O)NCCOc1cccc(C)c1 | 17.7 |
| Cl.Oc1ccc(Nc2ncnc3c2oc2ccccc23)cc1 | -4.8 |

| Structure (SMILES) | hERG current change (%, negative = inhibition) at 10uM [%] |
| --- | --- |
| Cc1ccc(NC(=O)CSc2nnc([C@H](C)NC(=O)OC(C)(C)C)o2)c(C)c1 | -6.67 |
| O=C(Cn1ncc2c([nH]c3ccccc32)c1=O)NCC1CCN(Cc2ccccc2F)CC1 | -44.2 |
| CC(C)CCNC1=CC(=O)CC(c2ccccc2)C1 (stereo not drawn) | -33.2 |
| O=C(/C=C/c1ccc(Cl)cc1)N1CCN(c2ccccc2[N+](=O)[O-])CC1 | -75.4 |
| Cc1nc2ccccc2c2c1CC(C(C)(Cl)Br)O2 (stereo not drawn) | -61.6 |
| CC(CC(=O)O)CC(=O)Nc1cc([N+](=O)[O-])ccc1O (stereo not drawn) | -2.89 |
| CCOC(=O)C1CCN(CC(=O)Nc2c(C(=O)OC)[nH]c3ccc(Cl)cc23)CC1 | -15 |
| C/C(=N\NC(=O)c1nc2ccccn2c1C)c1cccc([N+](=O)[O-])c1 | -23.4 |
| CCN(CC)CCNC(=O)C(C)c1nn(C)c(=O)c2ccccc12 (stereo not drawn) | 8.67 |
| COc1cc(C(=O)NC(c2ccccc2)c2ccccc2)cc(OC)c1C | 15.2 |
| O=C(NC1CC1)C1CCN(Cc2cnn(-c3ccccc3)c2-n2cccc2)CC1 | -23.5 |
| COCCC(=O)N1CCC(Oc2ccc(C(=O)NCCCC3CCCC3)cc2)CC1 | -37.3 |
| CC1(C)C(=O)C=C[C@]2(C)[C@H]3CC[C@@]4(C)[C@H](c5ccoc5)OC(=O)[C@H]5O[C@]54[C@]3(C)[C@H](O)C[C@@H]12 | 8.63 |
| Cc1cc(C(=O)N2CC=C(c3ccccc3)CC2)c2ccccc2n1 | -52.9 |
| CCCCN(C)CCCNC(=O)CN1N=C(c2ccc(Cl)cc2)CCC1=O | -56.7 |
| COCCCNC(=O)CNC(=O)c1nn(-c2ccc(OC)c(Cl)c2)c(=O)c2ccccc12 | 8.9 |
| Cc1cc(NC(=S)N(CCN2CCCCC2)Cc2ccco2)ccc1Cl | -55.3 |
| Cc1cccc(NS(=O)(=O)c2cccc(C(=O)NCC(C)(C)N3CCOCC3)c2)c1 | 4.99 |
| Cn1nnnc1SCC(=O)c1c(N)n(C)c(=O)n(C)c1=O | 18.3 |
| O=[N+]([O-])c1cc(C(F)(F)F)ccc1Oc1cccnc1[N+](=O)[O-] | -7.06 |
| CC(=O)Oc1ccccc1N1C(=O)c2ccc(C(=O)O)cc2C1=O | 11.3 |
| COC(=O)c1sccc1NC(=O)c1cc(-c2ccc(C)cc2C)nc2ccccc12 | 6.94 |

| Structure (SMILES) | hERG current change (%, negative = inhibition) at 10uM [%] |
| --- | --- |
| Cc1nn(C)c(C(=O)N/N=C/c2cc3c(cc2Br)OCO3)c1Br | 11.2 |
| CN(Cc1ccccc1)CC(O)COc1ccc(CNCCc2ccncc2)cc1 (stereo not drawn) | -17.5 |
| CCOC(=O)c1c(NC(=O)CCN2C(=O)c3ccccc3C2=O)sc(C(=O)OC(C)C)c1C | -4.35 |
| CCc1ccc2c(c1)Sc1ccccc1CC2N1CCN(C)CC1.CS(=O)(=O)O.O (stereo not drawn) | -69 |
| CCOC(=O)N1CCN(C(=O)/C(=C/c2ccc(F)cc2)NC(=O)c2ccccc2)CC1 | -48.5 |
| CCN(CC(=O)NCc1ccc(Cl)cc1)C(=O)CSCC(=O)Nc1ccc(OC)cc1 | -66.7 |
| Cc1cc(C)n2c(Nc3ccc4c(c3)OCCO4)c(-c3ccccc3)nc2n1 | -16.7 |
| Cc1nn2c(NCC(C)C)c3c(nc2c1-c1ccccc1)CCC3 | 4.8 |
| CCOc1ccccc1N1CC(C(=O)Nc2cc(Cl)ccc2-n2cncn2)CC1=O (stereo not drawn) | -10.3 |
| CCCSCCCNC(=O)CN1C(=O)COc2ccc(S(=O)(=O)N3CCCC3)cc21 | 2.87 |
| Oc1c(C(c2cccs2)N2CCN(c3ccccc3)CC2)ccc2cccnc12 (stereo not drawn) | 7.17 |
| COc1ccc(C(=S)N2CCOCC2)cc1OC(=O)c1ccc([N+](=O)[O-])cc1[N+](=O)[O-] | -52 |
| CCOC(=O)c1sc(N(Cc2ccccc2)C(=O)COC(=O)c2cnccn2)nc1C | 0.26 |
| O=C(NC1CCCCC1)C(c1ccc(F)cc1)N(C(=O)c1csnn1)C1CC1 (stereo not drawn) | 13.2 |
| CCc1ccc(-c2nc(CSCC(=O)N3CCN(c4ncccn4)CC3)c(C)o2)cc1 | -23.6 |
| Cc1cccc(C)c1OCc1cc(C(=O)N2CCC(c3ccncc3)CC2)no1 | -55.8 |
| CCOc1ccccc1NC(=O)C(C)CC (stereo not drawn) | -6.76 |
| Nc1c(-c2ccccc2)c(CSc2nc3ccccc3[nH]2)nn1-c1cccc(Cl)c1 | -3.15 |
| O=S(=O)(c1ccc(F)cc1)N1CCN(CC(O)COCc2cccs2)CC1 (stereo not drawn) | -18.5 |
| Cc1ccc2cc(C#N)c(N3CCN(C(=O)c4ccccc4)CC3)nc2c1 | -67.1 |
| COc1cc(/C=N/NC(=O)CCN2CCN(C(c3ccccc3)c3ccccc3)CC2)ccc1O | -78.7 |
| COc1ccc(NC(=O)CCNS(=O)(=O)c2cc(Br)cnc2N)c(OC)c1 | 8.51 |

| Structure (SMILES) | hERG current change (%, negative = inhibition) at 10uM [%] |
| --- | --- |
| Cl.O=C(CCN1CCN(c2ccccc2F)CC1)c1ccc(Br)cc1 | -84.5 |
| O=C(Nc1ccc(-n2cnnn2)cc1)C(c1ccccc1)c1ccccc1 | 8.56 |
| Cc1c(N=Cc2c(O)n(CCc3ccccc3)c(=O)[nH]c2=O)c(=O)n(-c2ccccc2)n1C | -39.3 |
| COc1cccc(N(CC(=O)NCCN2CCOCC2)S(=O)(=O)c2ccccc2)c1 | -4.96 |
| O=C(N/N=C\c1cc(Br)cs1)c1ccncc1 | -6.73 |
| COc1cccc(CNC(=O)CCCn2ncn3c(cc4occc43)c2=O)c1 | -42.9 |
| Cc1ccc(S(=O)(=O)Nc2cccc(C(=O)NCCN3CCOCC3)c2)cc1F | -1.9 |
| Cc1cc(C)cc(OCC(=O)Nc2ccc(CN3CCCCC3)cc2)c1 | -43.7 |
| CN1CCN(c2ccc(N)c(N3CCN(C)CC3)c2)CC1 | 13.4 |
| NC(=O)c1ccc(NC(=O)CN2CCN(C(=O)c3ccco3)CC2)cc1 | -3.09 |
| CC(Sc1nnc(-c2cccnc2)o1)C(=O)NC1CCCCC1 (stereo not drawn) | 14.9 |
| Cc1cccc(/C=N/n2c(C)nnc2C)c1 | -0.651 |
| Cc1cccc(C)c1-n1ncc(C(=O)NC2CCCC2)c1C1CCNCC1 | 18.9 |
| CCn1cc(C(=O)N2CCN(c3ccccn3)CC2)c(=O)c2cc(S(=O)(=O)N3CCC(C)CC3)ccc21 | -55.9 |
| Cc1ccc(Nc2nc(N)nc(CN3CCN(C)CC3)n2)cc1 | -27.8 |
| COc1ccc(OCCSc2ncc(CO)n2C)cc1 | 12.4 |
| Cc1ccc(-c2nc(CSCC(=O)NC3CCN(Cc4ccccc4)CC3)c(C)o2)cc1 | -44 |
| C=CCn1cc(C(=O)NCCOC)c(=O)c2cc(S(=O)(=O)N(CC)CC)ccc21 | -13.9 |
| CC(C)CNC(=O)COC(=O)c1c2c(nc3ccccc13)CCC2 | 4.12 |
| Cc1sc2ncnc(N3CCN(Cc4ccccc4)CC3)c2c1-c1ccccc1 | -34.8 |
| Cc1ccc(N2CC(O)Cn3c2nc2c3c(=O)[nH]c(=O)n2C)cc1 (stereo not drawn) | 13.3 |
